# Measured values: the supplement of paper PMC8728848
# This excerpt belongs to a sample that is enriched for the strongest signals.
# Experiments:
# Assay in all cases: glycan array binding signal (z-score within array); higher = stronger binding
# Details in all cases: glycan notation: IUPAC condensed, linker removed
# [1] = target: Fuc(a1-2)Gal(b1-4)[Fuc(a1-3)]GlcNAc(b1-3)Gal(b1-4)[Fuc(a1-3)]GlcNAc
# Outline: (§1)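 Arrays were curated from the Consortium for Functional Glycomics database, 3228 in total, and kept only where the protein sequence was available. Binding is expressed as a within-array Z-score. This score was averaged across arrays of the same protein sequence at different concentrations or buffers and across linkers, and negative values can be read as non-binding.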
# [2] = target: Fuc(a1-2)[Gal(a1-3)]Gal(b1-3)GalNAc(b1-3)Gal(a1-4)Gal(b1-4)Glc
# Outline: as §1
# [3] = target: Fuc(a1-2)[Gal(a1-3)]Gal(b1-4)GlcNAc(b1-2)Man(a1-3)[Fuc(a1-2)[Gal(a1-3)]Gal(b1-4)GlcNAc(b1-2)Man(a1-6)]Man(b1-4)GlcNAc(b1-4)[Fuc(a1-6)]GlcNAc
# Outline: as §1
# [4] = target: Fuc(a1-2)[Gal(a1-3)]Gal(b1-4)GlcNAc(b1-3)GalNAc
# Outline: as §1
# [5] = target: Fuc(a1-2)[GalNAc(a1-3)]Gal(b1-3)GlcNAc(b1-2)Man(a1-3)[Fuc(a1-2)[GalNAc(a1-3)]Gal(b1-3)GlcNAc(b1-2)Man(a1-6)]Man(b1-4)GlcNAc(b1-4)[Fuc(a1-6)]GlcNAc
# Outline: as §1
# [6] = target: Fuc(a1-2)[GalNAc(a1-3)]Gal(b1-4)GlcNAc(b1-2)Man(a1-3)[Fuc(a1-2)[GalNAc(a1-3)]Gal(b1-4)GlcNAc(b1-2)Man(a1-6)]Man(b1-4)GlcNAc(b1-4)[Fuc(a1-6)]GlcNAc
# Outline: as §1
# [7] = target: Fuc(a1-2)[GalNAc(b1-3)]Gal
# Outline: as §1
# [8] = target: Fuc(a1-4)GlcNAc
# Outline: as §1
# [9] = target: Gal(a1-3)Gal
# Outline: as §1
# [10] = target: Gal(a1-3)Gal(b1-4)GlcNAc(b1-2)Man(a1-3)[Gal(a1-3)Gal(b1-4)GlcNAc(b1-2)Man(a1-6)]Man(b1-4)GlcNAc(b1-4)GlcNAc
# Outline: as §1
# [11] = target: Gal(b1-3)GlcNAc(b1-3)Gal(b1-4)GlcNAc(b1-6)[Gal(b1-3)GlcNAc(b1-3)]Gal(b1-4)Glc
# Outline: as §1
# [12] = target: Gal(b1-3)GlcNAc(b1-3)Gal(b1-4)[Fuc(a1-3)]GlcNAc
# Outline: as §1
# [13] = target: Gal(b1-3)[Fuc(a1-4)]GlcNAc
# Outline: as §1
# [14] = target: Gal(b1-4)GlcNAc(b1-2)Man(a1-3)[Gal(b1-4)GlcNAc(b1-2)Man(a1-6)]Man(b1-4)GlcNAc(b1-4)GlcNAc
# Outline: as §1
# [15] = target: Gal(b1-4)GlcNAc(b1-3)Gal(b1-4)GlcNAc(b1-2)Man(a1-3)[Gal(b1-4)GlcNAc(b1-3)Gal(b1-4)GlcNAc(b1-2)Man(a1-6)]Man(b1-4)GlcNAc(b1-4)GlcNAc
# Outline: as §1
# [16] = target: Gal(b1-4)GlcNAc(b1-3)Gal(b1-4)GlcNAc(b1-2)Man(a1-3)[Gal(b1-4)GlcNAc(b1-3)Gal(b1-4)GlcNAc(b1-2)Man(a1-6)]Man(b1-4)GlcNAc(b1-4)[Fuc(a1-6)]GlcNAc
# Outline: as §1
# [17] = target: Gal(b1-4)GlcNAc(b1-3)Gal(b1-4)GlcNAc(b1-3)Gal(b1-4)GlcNAc(b1-2)[Gal(b1-4)GlcNAc(b1-3)Gal(b1-4)GlcNAc(b1-3)Gal(b1-4)GlcNAc(b1-6)]Man(a1-6)[Gal(b1-4)GlcNAc(b1-3)Gal(b1-4)GlcNAc(b1-3)Gal(b1-4)GlcNAc(b1-2)Man(a1-3)]Man(b1-4)GlcNAc(b1-4)[Fuc(a1-6)]GlcNAc
# Outline: as §1
# [18] = target: Gal(b1-4)GlcNAc(b1-3)Gal(b1-4)GlcNAc(b1-3)Gal(b1-4)GlcNAc(b1-3)Gal(b1-4)GlcNAc(b1-2)Man(a1-3)[Gal(b1-4)GlcNAc(b1-3)Gal(b1-4)GlcNAc(b1-3)Gal(b1-4)GlcNAc(b1-3)Gal(b1-4)GlcNAc(b1-2)Man(a1-6)]Man(b1-4)GlcNAc(b1-4)[Fuc(a1-6)]GlcNAc
# Outline: as §1
# [19] = target: Gal(b1-4)GlcNAc(b1-3)Gal(b1-4)GlcNAc(b1-3)Gal(b1-4)GlcNAc(b1-3)Gal(b1-4)GlcNAc(b1-3)Gal(b1-4)GlcNAc(b1-2)Man(a1-3)[Gal(b1-4)GlcNAc(b1-3)Gal(b1-4)GlcNAc(b1-3)Gal(b1-4)GlcNAc(b1-3)Gal(b1-4)GlcNAc(b1-3)Gal(b1-4)GlcNAc(b1-2)Man(a1-6)]Man(b1-4)GlcNAc(b1-4)GlcNAc
# Outline: as §1
# [20] = target: Gal(b1-4)GlcNAc(b1-3)Gal(b1-4)GlcNAc(b1-3)Gal(b1-4)GlcNAc(b1-3)Gal(b1-4)GlcNAc(b1-3)Gal(b1-4)GlcNAc(b1-2)Man(a1-3)[Gal(b1-4)GlcNAc(b1-3)Gal(b1-4)GlcNAc(b1-3)Gal(b1-4)GlcNAc(b1-3)Gal(b1-4)GlcNAc(b1-3)Gal(b1-4)GlcNAc(b1-2)Man(a1-6)]Man(b1-4)GlcNAc(b1-4)[Fuc(a1-6)]GlcNAc
# Outline: as §1
# [21] = target: Gal(b1-4)GlcNAc(b1-3)Gal(b1-4)GlcNAc(b1-3)Gal(b1-4)GlcNAc(b1-3)Gal(b1-4)GlcNAc(b1-3)Gal(b1-4)GlcNAc(b1-3)Gal(b1-4)GlcNAc(b1-2)Man(a1-3)[Gal(b1-4)GlcNAc(b1-3)Gal(b1-4)GlcNAc(b1-3)Gal(b1-4)GlcNAc(b1-3)Gal(b1-4)GlcNAc(b1-3)Gal(b1-4)GlcNAc(b1-3)Gal(b1-4)GlcNAc(b1-2)Man(a1-6)]Man(b1-4)GlcNAc(b1-4)GlcNAc
# Outline: as §1
# [22] = target: Gal(b1-4)GlcNAc(b1-6)GalNAc
# Outline: as §1
# [23] = target: Gal3S(b1-4)Glc6S
# Outline: as §1
# [24] = target: Gal6S(b1-4)GlcNAc
# Outline: as §1
# [25] = target: Gal6S(b1-4)GlcNAc6S
# Outline: as §1
binder,measurement,setting,value
SP15308B-bot-339-22-339 (Bacteroides ovatus) (protein) NEWEDEQYEQYVSFKAPIASGSDGVTTIYVRYKDNGKVTYQLPIIVSGSTVNSQDRDIHIAVDKDTLKTLNIERFSLYRPELWYTEMEEDKYEFPETVHIPAGSCVELLNIDFNLQDIDMLEKWVLPLTIVDDGSYAYQSHPRKNYAKALLKVVPFNNYSGSYTASSMKVYTYINGKPDTNARTTDKRTGYVVDNNSIFFYAGLINEDMDKDMRKKYKINVHFKEDGTLDMKQDDPSNEMEFELIGTPTYSSTSVMDATRPYLERRYVQIMFEYDFQDFTYGGSGTEVIPIKYRVAGSMTLLRNINTQIPDEDQQIEW,glycan array binding signal (z-score),[1],-0.601
same,glycan array binding signal (z-score),[2],-0.087
same,glycan array binding signal (z-score),[3],0.241
same,glycan array binding signal (z-score),[4],-0.515
same,glycan array binding signal (z-score),[5],-0.323
same,glycan array binding signal (z-score),[6],-0.388
same,glycan array binding signal (z-score),[7],0.15
same,glycan array binding signal (z-score),[8],2.58
same,glycan array binding signal (z-score),[9],0.449
same,glycan array binding signal (z-score),[10],3.88
same,glycan array binding signal (z-score),[11],-0.129
same,glycan array binding signal (z-score),[12],-0.548
same,glycan array binding signal (z-score),[13],-0.425
same,glycan array binding signal (z-score),[14],-0.534
same,glycan array binding signal (z-score),[15],2.8
same,glycan array binding signal (z-score),[16],2.57
same,glycan array binding signal (z-score),[17],2.24
same,glycan array binding signal (z-score),[18],7.12
same,glycan array binding signal (z-score),[19],1.84
same,glycan array binding signal (z-score),[20],0.658
same,glycan array binding signal (z-score),[21],6.94
same,glycan array binding signal (z-score),[22],0.182
same,glycan array binding signal (z-score),[23],-0.337
same,glycan array binding signal (z-score),[24],1.87
same,glycan array binding signal (z-score),[25],-0.252
